In PubChem BioAssay (NCI):
Compounds without any hit were thinned out: in the full panel of roughly 83,000, 20% have a hit.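 Note: values are percent growth. 100 is the growth of untreated cells, values between 100 and 0 indicate rising inhibition; between -100 and 0 indicates cell death.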 Unmarked numbers belong to inactive results. Activity calls are given as the source filed them.

What follows are compounds tested on CAKI-1 renal (assay: NCI-60 one-dose screen, 48 h (100 = growth as untreated, 0 = no growth, -100 = all killed)). Settings: 10 µM unless noted.
Method: Growth inhibition of the CAKI-1 human tumor cell line is measured as a screen for anti-cancer activity. Cells are grown in 96 well plates and exposed to the test compound for 48 hours. Compounds are tested at a single concentration, which is 10^-5 M for most compounds. The reported endpoint is percent growth (GI% or GIPRCNT), where numbers from 0 - 100% represent growth inhibition, and numbers from -100% - 0 represent cell death. For example, a value of 40 represents 60% growth inhibition. A value of 0 means no net growth occurred over the course of the experiment. A value of -40 indicates 40% of cells at the beginning of the experiment died by the end of the experiment. A value of -100 means all cells are dead at the end of the experiment.
NCI-60 Human Tumor Cell Lines Screen was performed using the standard one-dose NCI protocol, which is described in more detail at https://dtp.cancer.gov/discovery_development/nci-60/default.htm.
Compounds with GIPRCNT values below 10 were considered active. Activity score was based on GIPRCNT using the following formula: […]
Score is 0 for GIPRCNT values of 100 or above, 50 for GIPRCNT values of 0, and 100 for GIPRCNT values of -100.

| Structure (SMILES) | growth |
| --- | --- |
| CCOC(=O)CNC | 94.6% |
| CC(C)C(=O)OCCOc1ccc(C(C)(C)C)cc1 | 100% |
| CSc1nc2[nH]ncc2c(=O)[nH]1 | 103% |
| CSc1nsc(N)n1 | 97.2% |
| O=c1cc(C(F)(F)F)[nH]c(=S)[nH]1 | 88% |
| Cc1ccc(S(=O)(=O)CCCl)cc1 | 117% |
| CCOC(C=O)OCC | 97.8% |
| O=C(O)Cc1cccc2ccccc12 | 94.6% |
| COCC(N)=O | 104% |
| CC(C)(C)NCCC(O)c1cc(C(F)(F)F)nc2c(C(F)(F)F)cccc12 (stereo not given) | 75.4% |
| O=Cc1ccc(O)c(O)c1 | 112% |
| COC1CC(OC(=O)c2ccc([N+](=O)[O-])cc2)C(COC(=O)c2ccc([N+](=O)[O-])cc2)O1 (stereo not given) | 94% |
| CC(O)C(F)(F)C(F)(F)C(F)(F)F (stereo not given) | 99.2% |
| COc1ccc(C(=O)/C(=N/Nc2ccccc2)c2ccc(OC)cc2)cc1 | 73.9% |
| CCC(=O)Oc1ccc2ccccc2c1 | 91.2% |
| O=C(O)c1ccc([N+](=O)[O-])cc1S(=O)(=O)O | 110% |
| CC(C)(C)CC1(C)NC(=O)NC1=O (stereo not given) | 102% |
| OCc1cccnc1 | 35.5% |
| CC1CC2C3CCC4=CC(=O)CCC4(C)C3CCC2(C)C1(O)C(=O)CO (stereo not given) | 94.9% |
| CC(c1ccccc1)N1C(=O)CSC1=S (stereo not given) | 61.1% |

| Structure (SMILES) | growth |
| --- | --- |
| O=Cc1c(O)c2ccccc2[nH]c1=O | 98.1% |
| CCOc1ccncc1[N+](=O)[O-] | 103% |
| Nc1ccc(F)cc1F | 94.7% |
| NC(=O)N1CCOCC1 | 115% |
| CC(CCC#N)(CCC#N)C(=O)c1ccccc1 | 112% |
| Cc1ccc(NC(=O)c2ccccc2Cl)cc1 | 107% |
| NC(=O)OCCO | 99.6% |
| CCOC(=O)C1(N)CCCCC1 | 88.2% |
| C=C(C)COc1ccc(C(C)(C)C)cc1 | 96.2% |
| Nc1cc2c(cc1Cl)C(=O)c1ccccc1C2=O | 41.5% |
| COc1ccc(/C=N/NC(=O)COCC(=O)N/N=C/c2ccc(OC)cc2)cc1 | 98.8% |
| CC(=O)NCNC(C)=O | 102% |
| O=C(O)C1CCCN1C(=O)OCc1ccccc1 (stereo not given) | 94.6% |
| Cc1cc(CC(=O)NCCO)n(CCO)c(=O)c1 | 101% |
| O=C(CCl)Nc1ccccc1SCc1cc(Cl)cc2c1OCOC2 | 35% |
| Cc1cc(Cl)cc(Cc2cc(Cl)cc(C)c2O)c1O | 3.84% (active) |
| CC(=O)NC(O)C(Cl)Cl (stereo not given) | 92.3% |
| O=C(Nc1ccccc1)c1ccco1 | 95.9% |
| CCNC(=O)Oc1ccc[nH]c1=O | 95.1% |
| Cc1[nH]c(=S)[nH]c(=O)c1C | 103% |
